ATXN2 expr inh = Primary qHTS for Inhibitors of ATXN expression; HEK-293 ATXN2-luciferase reporter, luminescence, 24 h; Potency, µM (doses to about 57 µM), without a hit: at the highest dose activity change, negative = inhibition, actives largely listed as inhibitors; actives 0.72% (n = 360,000); AID 1745845, 2022; further: potency means the concentration at half of the fitted maximal effect; on the % scale 0 is the no-effect control and ±100 the full control effect; nearly all actives have a fitted effect of over 55% in size
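ATXN2-luciferase reporter cells (luciferase flanked by upstream and downstream ATXN2 gene portions) were treated 24 h at 37 °C with compounds at up to 57 uM. SteadyGlo luminescence gave expression; GF-AFC fluorescence gave viability.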
D3 ag = qHTS of D3 Dopamine Receptor Agonist: qHTS | D3R DiscoveRx beta-arrestin cells, luminescence, 90 min | actives 0.58% (n = 410,000) | max activation, % | D(3) dopamine receptor (Homo sapiens), P35462; in the data active means max activation above about 30%; further: 0% is about no effect
Target sequence (P35462 whole entry, looked up): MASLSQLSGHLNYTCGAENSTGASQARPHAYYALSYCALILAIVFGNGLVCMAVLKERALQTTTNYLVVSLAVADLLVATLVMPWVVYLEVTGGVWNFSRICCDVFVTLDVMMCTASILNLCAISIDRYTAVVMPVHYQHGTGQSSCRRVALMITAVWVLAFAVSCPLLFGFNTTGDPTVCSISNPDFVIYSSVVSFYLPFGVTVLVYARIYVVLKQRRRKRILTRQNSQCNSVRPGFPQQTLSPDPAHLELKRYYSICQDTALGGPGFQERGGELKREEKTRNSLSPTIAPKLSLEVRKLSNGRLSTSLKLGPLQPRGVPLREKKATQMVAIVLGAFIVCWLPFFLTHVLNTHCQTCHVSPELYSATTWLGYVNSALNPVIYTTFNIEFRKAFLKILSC
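Agonist mode: compounds and dopamine controls were applied to plated cells for 90 min at 37 degrees C after an overnight attachment at 1500 cells/well. Luminescent read-out followed 30 - 60 minutes at room temperature with DiscoveRx detection reagent.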
TGFb inhibitor = qHTS for Inhibitors of TGF-b. HepG2 CAGA-GFP TGF-b/SMAD3 reporter, GFP fluorescence, 18 h; TGF-beta stimulated, 500 pg/mL final. Potency, µM (top dose mostly 46.1 µM), for the others: at the top dose activity, negative = inhibition, hits mostly inhibitors. actives 1.2% (n = 410,000). AID 588855, 2011; further: potency means the concentration at half of the fitted maximal effect; on the % scale 0 is the no-effect control and ±100 the full control effect; nearly all actives have a fitted effect of over 65% in size
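Using HEPG2 CAGA-GFP reporter cells at 1000 cells/well, we pinned test compounds, stimulated with recombinant TGF-beta (500 pg/mL final) and measured total well GFP after 18 h.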
S2 tox = Viability Counterscreen for Primary qHTS for Inhibitors of ATXN expression | S2 cells (HEK-293 line with an ATXN2-luciferase reporter) viability, CellTiter-Fluor protease fluorescence, 24 h | Potency, µM (titrated, usually from 56.7 µM), hits mostly cytotoxic | actives 0.49% (n = 400,000); further: potency means the concentration at half of the fitted maximal effect; nearly all actives have a fitted effect of over 40% in size
D3 antag = qHTS of D3 Dopamine Receptor Antagonist: qHTS; AID 652054, 2013; actives 2.5% (n = 360,000); max response, negative = inhibition, %; D3R cells, DiscoveRx beta-arrestin luminescence, antagonist mode; hits give low values; D(3) dopamine receptor (Homo sapiens), P35462; in the data active means max response below about -50%; inconclusive means no clear call, values can overlap the other calls; further: on the % scale 0 is the no-effect control and ±100 the full control effect
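Cells expressing the human receptor were seeded at 1500 cells/well, incubated overnight at 37 degrees C in 5% CO2, then exposed to library compounds with dopamine controls for 90 minutes at 37 degrees C before luminescent detection.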
HepG2 viability = qHTS for Inhibitors of TGF-b: Cytotox Counterscreen; HepG2 CAGA-GFP viability, ATP luminescence, 18 h; Potency, µM (top dose mostly 46.1 µM), for the others: top-dose activity change, negative = cytotoxicity, usual class: cytotoxic; actives 0.76% (n = 410,000); AID 588856, 2011; further: potency means the concentration at half of the fitted maximal effect
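CellTiter-Glo luminescence gave cytotoxicity after 18 hours at 37 degrees C. The cells were HepG2 CAGA-GFP in 1% FBS DMEM, stimulated with 500 pg/mL TGF-beta after compound addition. %Activity was normalised to no-cell wells (complete cell-killing) and DMSO (no toxicity), and curves were fitted and classified.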
* = called active by the depositor; i = inactive; ? = inconclusive; · = no result shown; ! = not confirmed by another sample. In the library only some 4.7% were active in any assay of this set; here they are far more common. Unless noted, the call rests on the fitted dose curve; in most records, active means well fitted curve in the direction sought with a large enough effect; inconclusive means small, poorly fitted or top-dose-only effect, or another doubt; inactive means no such curve, though single readings can be large; an effect the other way counts as inactive or inconclusive.

SMILES | ATXN2 expr inh | D3 ag | TGFb inhibitor | S2 tox | D3 antag | HepG2 viability
O=C(c1c(F)cccc1F)N1CCN(CCOc2ccccc2)CC1 | -7.6% | 9.0 | 3.8% | i | ? | 8.9%
COc1cc(NC(=O)Nc2nc(C(N)Cc3ccc(C(F)(F)F)cc3)cs2)cc(OC)c1OC (stereo unspecified) | ? | 2.2 | 11.2µM* | ? | 7.7 | -106.5%
Cc1ccc2nc(C3CCCCC3)c(Cc3ccsc3)n2c1 | ? | -11.4 | · | ? | -10.1 | ·
CC(CCC(C)[n+]1cccc(Br)c1)[n+]1cccc(Br)c1 (stereo unspecified) | · | · | -0.9% | · | · | 7.0%
CC(=O)Nc1ccc(NC(=O)C2(C)Cc3c(-c4ccccc4)ccnc3O2)cc1 (stereo unspecified) | -2.2% | -4.1 | 13.6% | i | -112.5* | -29.2%
COc1ccc(S(=O)(=O)N2CCC(C(=O)Nc3ccc(Oc4ccccc4)cc3)CC2)cc1 | · | -12.4 | -2.5% | · | · | -4.3%
O=C(NCCN1CCC(n2c(=O)[nH]c3ccccc32)CC1)c1cccnc1Cl | 9.9% | -17.6 | · | i | -68.7* | ·
CCOc1ccc(S(=O)(=O)N2CCN(S(=O)(=O)c3ccc(C(C)=O)cc3)CC2)cc1 | 1.2% | 3.1 | 3.4% | i | -1.0 | -0.2%
O=C(CSc1nnc(-c2ccccc2F)n1C1CC1)NC(=O)c1cccc([N+](=O)[O-])c1 | 1.4% | -54.0 | 5.8% | ? | -56.6* | 7.0%
O=C(CSc1c2c(nc3ccc(Cl)cc13)CCCC2)N1CCCCC1 | · | -10.3 | ? | · | · | -54.4%
Cc1ccc(NC(=S)NNC(=O)c2nn(C)cc2Cl)cc1 | 1.2% | -2.1 | 9.6% | i | -53.7* | -6.3%
O=C(N/N=C/c1cc(Cl)ccc1O)c1cccnc1 | ? | 13.7 | -2.2% | i | 1.5 | -22.4%
O=C(CCc1ccccc1)NC(c1cccs1)c1cc(Cl)c2cccnc2c1O (stereo unspecified) | 13.4µM* | 6.8 | ? | · | 14.2 | -0.5%
CC1CC=CC2C1C(=O)N(Cc1ccccc1)C2c1ccc(-c2ccc(F)cc2)cc1F (stereo unspecified) | · | · | -21.2% | · | · | -17.6%
CCN1c2ccccc2-c2nc(SCC(=O)Nc3cccc(C(F)(F)F)c3)ncc2S1(=O)=O | -15.2% | 8.1 | 0.5% | ? | · | -9.6%
COc1ccc(Nc2nc3ccccc3n3nnnc23)cc1 | 9.4% | 0.0 | 20.3% | i | -90.3* | -15.6%
O=C(NC1CCCC1)c1c[nH]c2ccc(S(=O)(=O)Nc3cccc(C(F)(F)F)c3)cc2c1=O | -36.4% | -12.9 | ? | i | · | -65.9%
O=C(Nc1ccccc1C(=O)O)c1cccc(C(=O)Nc2ccccc2C(=O)O)c1 | 2.6% | 30.4* | -3.9% | i | 102.4 | -25.0%
COC(=O)N1C(=O)[C@](CC(C)C)(c2ccccc2)N1C(=O)OC | 1.5% | -6.9 | 8.91µM* | ? | ? | -61.2%
CCN(CC)Cc1c(C(=O)N/N=C/c2c(Cl)cccc2Cl)nnn1-c1nonc1N | 0.4% | 30.1* | 0.2% | i | 12.8 | -1.5%
CC(C)CC1(C)NC(=O)N(CC(=O)Nc2ccc3c(c2)CCC3)C1=O (stereo unspecified) | -14.8% | -6.5 | -14.7% | i | -55.1* | -13.7%
CC(C)c1ccc(S(=O)(=O)c2ccc(NN)cc2)cc1 | 29.6% | -4.2 | 3.3% | i | -1.6 | 6.1%
CN1CCN(CCNC(=O)c2ccc3nc(-c4ccc(F)cc4)c(-c4ccc(F)cc4)nc3c2)CC1 | ? | 3.4 | ? | ? | -1.0 | -44.1%
CCc1ccccc1NC(=O)c1cc(S(=O)(=O)N2CCC(C)CC2)cn1C | -8.5% | 62.0* | -17.2% | i | · | -29.9%
O=C(O)c1ccccc1Sc1ccccc1S(=O)(=O)NC1CCCCC1 | -16.5% | 31.7* | -23.9% | i | 5.2 | -45.3%
SMILES | ATXN2 expr inh | D3 ag | TGFb inhibitor | S2 tox | D3 antag | HepG2 viability
CNC(=O)N(O)C1N(/N=C/c2ccc(SC)cc2)C(=S)SC1(C)C (stereo unspecified) | -9.5% | 3.0 | 0.4% | i | -8.5 | -17.8%
COc1ccc(Nc2nc(N)nc(N)c2S(=O)(=O)c2ccccc2)cc1 | -7.2% | -0.5 | -18.5% | i | · | -4.0%
O=C(NCCSc1ncc(-c2ccc(F)cc2)[nH]1)c1ccco1 | 1.3% | -8.1 | -20.7% | i | 3.2 | -0.1%
Cc1nc(-c2ccc(C(F)(F)F)cc2)sc1C(=O)NN | 15.8µM* | -9.4 | -18.0% | i | ? | -14.8%
C=CC1=C(C(=O)O)N2C(=O)[C@@H](NC(=O)C(=NO)c3csc(N)n3)[C@H]2SC1 | 6.3% | · | · | · | · | ·
CCCOC(=O)c1c(NC(=O)c2nc3ncccn3n2)sc(C(=O)OCC)c1C | 0.7% | 8.6 | -17.7% | i | · | 1.8%
O=C(NCCc1nnc2n1CCN(Cc1cc3ccccc3o1)CC2)c1ccoc1 | · | · | · | i | · | ·
COc1cccc(NC(=O)Cn2c(=O)n(Cc3ccc(C(=O)NCc4ccc(C)cc4)cc3)c(=O)c3ccccc32)c1 | 7.1% | -3.8 | ? | i | · | -0.8%
O=C(CC(c1ccccc1)c1cc(Br)ccc1O)NCCN1CCOCC1 (stereo unspecified) | -4.5% | -24.4 | -0.7% | i | ? | -13.3%
COC(=O)c1ccc(CN2CCCCC2)cc1 | · | -24.2 | 30.1% | i | -55.7* | 11.5%
CCn1c(O)c(N=NC(=O)CNC(=O)c2ccco2)c2ccccc21 | · | -2.8 | -42.2% | i | -1.9 | -0.7%
c1ccc(C2[C@H]3CN(Cc4cccnc4)[C@H](c4ccccc4)C34CC2(c2cccnc2)C4)cc1 (stereo partly specified) | -14.1% | -4.6 | 14.1µM* | ? | ? | -58.4%
CN(C)c1ccc(NC(=O)CN2CCC(O)(c3ccccc3)CC2)cc1 | -6.7% | -17.4 | 0.0% | i | -79.0* | 3.1%
O=C(CCl)N(C/C=C/c1ccccc1)c1ccc2c(c1)OCCO2 | 1.34µM* | -0.2 | ? | 1.34µM* | -10.3 | -2.5%
Oc1c(Br)cc(Br)cc1CNc1cccc2cccnc12 | · | -2.7 | ? | i | -57.8* | -63.1%
O=C(OCc1nnc(-c2ccccc2)o1)c1ccc(CO)cc1 | -41.4% | -3.9 | -3.8% | i | -51.4* | 0.2%
Cn1c(SCC(=O)NC(=O)c2cccc([N+](=O)[O-])c2)nnc1-c1ccc(F)cc1 | -3.5% | -4.5 | -25.9% | i | -26.5 | -13.0%

From PubChem BioAssay
